The values that follow come from PubChem BioAssay (NCATS).

Inconclusive results are not listed. Values without a mark were called inactive. Calls of active or inactive are those of the source. Calls follow the shape of the dose curve; as a rule, active = well fitted curve in the direction sought with a large enough effect; inconclusive = small, poorly fitted or top-dose-only effect, or another doubt; inactive = no such curve, though single readings can be large; an effect the other way counts as inactive or inconclusive.

Experiment [1] has as its system HaCat. As to the kind of experiment: Cytotoxic Profiling of Annotated Libraries Using Quantitative High-Throughput Screening (AID 1296008). Also: nearly all actives have a fitted effect of over 60% in size. Particulars: Five cell lines viability, CellTiter-Glo ATP luminescence, 48-72 h; max response: active compounds read low. A digest of the protocol: (§1)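 Cytotoxicity was measured as CellTiter-Glo ATP luminescence, read after 10 min at room temperature. Compound treatment of the cells lasted 48 or 72 hr at 37 degrees Celsius in a qHTS format.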

Experiment [2] has as its system KB-3-1. Described as above. Particulars: Five cell lines viability, CellTiter-Glo ATP luminescence, 48-72 h; max response: active compounds read low. In short, it runs like this: as §1
Experiment [3] relates to MCC-13. Briefly: qHTS assay to identify novel small-molecules to repurpose for Merkel cell carcinoma treatment (AID 1296009). Also: nearly all actives have a fitted effect of over 60% in size. Also: potency is read from the fitted curve at half-maximal effect. Particulars: MCC and control cell lines, CellTiter-Glo viability, 72 h; series mostly up to 46 µM. In short, it runs like this:
(§2)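 72 hr, 37 degree celsius; NPC 8-pt / MIPE 11-pt dose response; compound pinned in DMSO; CellTiter-Glo, 10 min RT, luminescence; normalized to no-cell and DMSO controls.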
A general note: Quantitative high-throughput screening tests each substance at several concentrations.

The test system of experiment [4] is MCC-26. The experiment is described as above. Particulars: MCC and control cell lines, CellTiter-Glo viability, 72 h; series mostly up to 46 µM. In short, it runs like this: as §2
In experiment [5] the test system is MKL-1. The description is as above. Conditions: MCC and control cell lines, CellTiter-Glo viability, 72 h; series mostly up to 46 µM. A digest of the protocol:
as §2
On the technique in general: ATP-based viability assays read luminescence as a measure of living cells.

In experiment [6] the test system is MKL-2. The experiment is described as above. Particulars: MCC and control cell lines, CellTiter-Glo viability, 72 h; series mostly up to 46 µM. In short, it runs like this: as §2
Experiment [7] concerns C33A. Briefly: Primary qHTS to identify gynecologic anti-cancer compounds using libraries of approved drugs and bioactive compounds (AID 1345084). Also: nearly all actives have a fitted effect of over 55% in size. Also: potency is read from the fitted curve at half-maximal effect. Particulars: Gynecologic cancer cell panel viability, ATPlite luminescence, 48 h; series mostly up to 57.5 µM. In short, it runs like this: (§3)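 48 h compound exposure at 37 C, 5% CO2; five-point qHTS. ATPlite luminescence readout of cell ATP.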

The test system of experiment [8] is CASKI. The experiment is described as above. Particulars: Gynecologic cancer cell panel viability, ATPlite luminescence, 48 h; series mostly up to 57.5 µM. A digest of the protocol:
as §3

Experiment [9] concerns Es-2. The description is as above. Particulars: Gynecologic cancer cell panel viability, ATPlite luminescence, 48 h; series mostly up to 57.5 µM. In short, it runs like this:
as §3

Experiment [10] concerns HeLa. The description is as above. Conditions: Gynecologic cancer cell panel viability, ATPlite luminescence, 48 h; series mostly up to 57.5 µM. In short, it runs like this:
as §3

Experiment [11] relates to CRL-7250. As to the kind of experiment: qHTS assay to identify novel small-molecules to repurpose for Merkel cell carcinoma treatment (AID 1296009). Also: nearly all actives have a fitted effect of over 60% in size. Also: potency is read from the fitted curve at half-maximal effect. Conditions: MCC and control cell lines, CellTiter-Glo viability, 72 h; at 44.8 µM (top of the series) unless noted. A digest of the protocol:
as §2

In experiment [12] the test system is UISO. The experiment is described as above. Conditions: MCC and control cell lines, CellTiter-Glo viability, 72 h; series mostly up to 46 µM. In short, it runs like this:
as §2

Experiment [13] deals with WaGa. The description is as above. Conditions: MCC and control cell lines, CellTiter-Glo viability, 72 h; series mostly up to 46 µM. In short, it runs like this:
as §2

For experiment [14], the system named is CAOV3. As to the kind of experiment: Primary qHTS to identify gynecologic anti-cancer compounds using libraries of approved drugs and bioactive compounds (AID 1345084). Also: nearly all actives have a fitted effect of over 55% in size. Also: potency is read from the fitted curve at half-maximal effect. Particulars: Gynecologic cancer cell panel viability, ATPlite luminescence, 48 h; series mostly up to 57.5 µM. In short, it runs like this:
as §3

Experiment [15] deals with NIH3T3. As to the kind of experiment: Cytotoxic Profiling of Annotated Libraries Using Quantitative High-Throughput Screening (AID 1296008). Also: nearly all actives have a fitted effect of over 60% in size. Conditions: Five cell lines viability, CellTiter-Glo ATP luminescence, 48-72 h; max response: active compounds read low. A digest of the protocol: as §1
Experiment [16] relates to HACAT. As to the kind of experiment: qHTS assay to identify novel small-molecules to repurpose for Merkel cell carcinoma treatment (AID 1296009). Also: nearly all actives have a fitted effect of over 60% in size. Also: potency is read from the fitted curve at half-maximal effect. Particulars: MCC and control cell lines, CellTiter-Glo viability, 72 h; at 44.8 µM (top of the series) unless noted. In short, it runs like this: as §2
% is scaled to controls: 0 for no effect and ±100 for the full control effect.

Take `Clc1ccc(C(OCCN2CCCCC2)c2ccccc2)cc1` (centres undefined): the figures for the max response in experiment [1] and in [2] were -5.7% and -23.9%, respectively. The Potency entry in experiment [3], in [4], in experiment [5], in [6], in experiment [7] and in [8] was “inactive” throughout. Moreover, the Potency result in [9] and in experiment [10] was “inactive” throughout.
For `CCCCCCCC/C=C\CCCCCCCCN`, the compound was classed as inactive in experiment [11].
Still for that read-out and setting: to `CN1CCOC(c2ccccc2)c2ccccc2C1` (centres undefined) belongs “inactive”; to `CC1(C)[C@@H]2CC[C@@]1(C)C(=O)C2`, “inactive”; to `Cl/C(=C\n1cncn1)c1ccc(Cl)cc1Cl`, “inactive”.
`CN1C(=O)CN=C(c2ccccc2)c2cc(Cl)ccc21`: the max response in [1] is -27.5%; in [2] it was -19.7%. Besides, the Potency result in [4], in [5], in experiment [6], in experiment [12], in [13] and in [7] was “inactive” in each case. The Potency entry in experiment [8], in experiment [9] and in [10] was “inactive” throughout.
On to `Cc1c(N)cccc1C(F)(F)F`, for which the call in [11] was inactive.
As to `O=C(OCC(O)CO)c1ccccc1Nc1ccnc2cc(Cl)ccc12` (centres undefined), in [11], the outcome was inactive.
As for `Clc1ccc(C(Cn2ccnc2)OCc2c(Cl)cccc2Cl)c(Cl)c1` (centres undefined), in experiment [11], the call was inactive.
The same measure, in the same setting: next, `CCCOC(=O)c1ccc(N)cc1`: “inactive”; `CCOc1ccccc1O[C@H](c1ccccc1)[C@H]1CNCCO1`: “inactive”; `O=C(O)CN(CCOCCOCCN(CC(=O)O)CC(=O)O)CC(=O)O`: “inactive [at 0.588 µM]”.
Take `Clc1ccc(CSC(Cn2ccnc2)c2ccc(Cl)cc2Cl)cc1` (centres undefined): the max response in experiment [2] was -15.3%. In addition, the results for the Potency in [6] and in experiment [12] were 13.3 µM (active) and 26.6 µM (active), respectively. Besides, the Potency result in [8], in experiment [9] and in experiment [10] was “inactive” in each case.
For the compound `CCC(CN)=C(c1ccccc1)c1ccccc1`, in experiment [11], the result was inactive.
On to `CCCCC1(COC(=O)CCC(=O)O)C(=O)N(c2ccccc2)N(c2ccccc2)C1=O`, for which the compound was called inactive in [11].
The same measure, in the same setting: to `OCCN1CCN(CCCN2c3ccccc3C=Cc3ccccc32)CC1` belongs “inactive”.
The same measure, in the same setting: next, `NS(=O)(=O)c1cc2c(cc1Cl)NCNS2(=O)=O`: “inactive”; `O=C(O)Cn1c(C(=O)Nc2nc(-c3ccccc3Cl)cs2)cc2ccccc21`: “inactive”.
Same read-out and setting: to `NC(N)=NCCC[C@H](N)C(=O)O` belongs “inactive [at 4.96 µM]”.
Take `O=C1NCN(c2ccccc2)C12CCN(CCCOc1ccc(F)cc1)CC2`: the max response in experiment [2] is 25%. The Potency entry in experiment [3], in experiment [5], in experiment [6], in experiment [12], in [13] and in experiment [7] was “inactive” throughout. Further, the Potency entry in experiment [14], in experiment [8], in experiment [9] and in [10] was “inactive” each time.
In the case of `CSc1ccc(/C=C2/C(C)=C(CC(=O)O)c3cc(F)ccc32)cc1`, the call in experiment [11] was inactive.
Same read-out and setting: to `Clc1ccc(Cn2c(CN3CCCC3)nc3ccccc32)cc1` belongs “inactive”; to `CN(C)C/C=C(/c1ccc(Br)cc1)c1cccnc1`, “inactive”.
As to `C[C@]12CCC(=O)C=C1[C@@H]1C[C@@H]1[C@H]1[C@@H]3[C@@H]4C[C@@H]4[C@@]4(CCC(=O)O4)[C@@]3(C)CC[C@@H]12`, the outcome in [11] was inactive.
With `C[C@]12Cc3nonc3C[C@@H]1CC[C@@H]1[C@@H]2CC[C@@]2(C)[C@H]1CC[C@]2(C)O`, the call in experiment [1] and in [16] was inactive. Besides, the max response in experiment [15] is -6.95%. The Potency result in experiment [3], in experiment [4], in [7], in experiment [14], in experiment [8] and in experiment [9] was “inactive” throughout. The Potency is 18.8 µM (active) in experiment [13] and 2.82 µM (active) in experiment [10].
